Assay results as given in PMC4336329 (PLoS ONE, 2015).
Out of some 310,000 compounds screened, about 14,000 (4.5%) showed an effect of 50% or more. Effects have a minus sign here. This is one part of a sample in which strong results are shown more often than they occur.

Biological target: human ether-à-go-go-related gene (hERG) potassium channel (human, UniProt Q12809)
Experiment: primary screen, population patch clamp on CHO cells stably expressing hERG; higher = less effect of the substance
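Further: peak tail current of the secondary pulse compared with the same well before compound.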

Chain of human ether-à-go-go-related gene (hERG) potassium channel (Q12809 whole entry, looked up): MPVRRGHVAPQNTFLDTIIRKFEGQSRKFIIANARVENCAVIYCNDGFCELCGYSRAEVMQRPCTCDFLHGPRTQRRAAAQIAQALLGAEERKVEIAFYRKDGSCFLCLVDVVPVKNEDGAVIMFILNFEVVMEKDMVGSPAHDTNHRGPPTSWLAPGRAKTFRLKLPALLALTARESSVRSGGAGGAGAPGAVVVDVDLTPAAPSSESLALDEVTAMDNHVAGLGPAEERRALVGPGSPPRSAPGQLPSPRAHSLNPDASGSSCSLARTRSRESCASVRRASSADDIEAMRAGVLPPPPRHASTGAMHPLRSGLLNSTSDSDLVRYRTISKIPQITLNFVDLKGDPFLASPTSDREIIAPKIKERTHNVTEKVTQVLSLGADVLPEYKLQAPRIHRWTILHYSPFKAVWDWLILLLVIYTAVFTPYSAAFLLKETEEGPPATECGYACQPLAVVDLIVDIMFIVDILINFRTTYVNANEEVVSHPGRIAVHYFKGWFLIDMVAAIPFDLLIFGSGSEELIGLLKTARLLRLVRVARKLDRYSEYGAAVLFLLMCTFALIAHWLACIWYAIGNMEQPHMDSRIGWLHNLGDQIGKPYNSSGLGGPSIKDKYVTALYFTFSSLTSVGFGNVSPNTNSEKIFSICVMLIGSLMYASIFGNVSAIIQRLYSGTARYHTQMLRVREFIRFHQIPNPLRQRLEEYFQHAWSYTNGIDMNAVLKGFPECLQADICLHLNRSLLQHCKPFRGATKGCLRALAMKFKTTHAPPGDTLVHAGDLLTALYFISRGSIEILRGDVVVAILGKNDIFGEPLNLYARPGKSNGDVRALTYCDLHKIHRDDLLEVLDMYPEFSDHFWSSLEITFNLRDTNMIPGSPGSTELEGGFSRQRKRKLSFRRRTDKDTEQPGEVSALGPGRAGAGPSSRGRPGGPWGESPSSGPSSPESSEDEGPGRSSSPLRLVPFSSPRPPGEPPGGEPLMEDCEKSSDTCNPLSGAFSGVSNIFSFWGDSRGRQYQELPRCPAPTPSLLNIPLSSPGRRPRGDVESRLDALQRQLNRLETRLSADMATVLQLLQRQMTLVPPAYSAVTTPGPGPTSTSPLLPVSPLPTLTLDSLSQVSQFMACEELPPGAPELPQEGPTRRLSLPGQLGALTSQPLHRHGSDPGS

SMILES	hERG current change (%, negative = inhibition) at 10uM [%]
C=CCn1c(=N)c(C(=O)NCCCOC)cc2c(=O)n3cc(C)ccc3nc21	-57.3
CCN1CCCC1CN(Cc1cc2ccc(C)cc2[nH]c1=O)C(=S)Nc1ccc(OC)cc1 (stereo not drawn)	25.3
CC1CCN(C2CC(=O)N(c3ccccc3)C2=O)CC1 (stereo not drawn)	8.4
Cc1cc(C(=O)N2CCN(C/C=C/c3ccccc3)CC2)no1	-14.5
CCOc1cc(N2CCOCC2)c(OCC)cc1NC(=O)c1nc2nc(C)cc(C)n2n1	18.4
O=C(OCC1OC(n2cc(Br)c(=O)[nH]c2=O)C(Br)C1O)c1ccccc1 (stereo not drawn)	8.3
O=C(Nc1cccc(Oc2ccc3c(c2)C(=O)NC3=O)c1)c1ccco1	-21.8
COCCOC(=O)c1c(NC(=O)COC(=O)c2ccc(C)o2)sc(C(N)=O)c1C	-10.9
O=C(CCCNC(=O)/C(=C/c1ccc(F)cc1)NC(=O)c1ccccc1)OCc1ccccc1	-64.3
CCNC(=S)N1CCC(c2nc3ccccc3s2)CC1	-25.7
C=CCn1c(O)c(C(C)=NCc2cc(OC)cc(OC)c2)c(=O)[nH]c1=O	-37
Cc1ccc2cc(CCNC(=O)c3ccco3)c(=O)[nH]c2c1	-13.6
CCCSc1nc2c(cnn2-c2ccc(F)cc2)c(=O)[nH]1	6.84
CC(=O)c1ccc(N2CCN(C(=O)c3ccc4c(c3)OCO4)CC2)cc1	-45.4
CCCCC/C(=N/O)c1c(C)[nH]c2ccccc12	4.53
CCOP(=O)(c1ccccc1)c1nc(-c2ccccc2Cl)oc1N1CCCCC1 (stereo not drawn)	-11.4
COc1cc(C)c(CN2CCC(Cc3ccccc3)CC2)cc1C	-45.3
CSc1cccc(CN2CCCC(CO)(Cc3cccc(Cl)c3)C2)c1 (stereo not drawn)	-29
CCOC(=O)/C=c1\s/c(=C\c2ccc(C(=O)OC)cc2)c(=O)n1CC(=O)Nc1ccccc1.Cl	19.5
CC(C)(C)NC(=O)C(=O)NNC(=O)COc1ccc(Br)cc1	5.23
O=C1CN(C(=O)c2ccccc2[N+](=O)[O-])C(c2ccccc2)c2cc(Br)ccc2N1 (stereo not drawn)	-66.5
O=C(c1cccc([N+](=O)[O-])c1)N1CCN(c2ncccn2)CC1	-8.55
COc1ccc(-n2cccc2C=O)cc1	16.7
COc1ccc([N+](=O)[O-])cc1NC(=O)C1(c2ccc(OC)c(OC)c2)CCOCC1	-14.4
Cc1ccc(Cn2c(C)cc3c(c2=O)C(c2cccs2)C(C#N)=C(N)O3)cc1 (stereo not drawn)	15.8
CC1CC(C)CN(CC(=O)NC(c2ccccc2)c2ccccc2)C1.O=C(O)C(=O)O (stereo not drawn)	-68.4
O=C(CCN1C(=O)c2cccc3cccc(c23)C1=O)N1CCOCC1	19.9

SMILES	hERG current change (%, negative = inhibition) at 10uM [%]
Cc1ccc(C(=S)N2CCN(Cc3ccccc3)CC2)cc1	-42.9
CC(=O)Nc1ccc(S(=O)(=O)Nc2nc(CN3CCOCC3)nc3sc4c(c23)CCCC4)cc1	-4
Cc1ccc(NC2=C(Cl)C(=O)OC2OC(=O)c2ccc(C)cc2)cc1 (stereo not drawn)	-51.7
OCc1nc2ccccc2n1CC(O)COc1ccccc1 (stereo not drawn)	6.25
O=c1c2ccccc2oc2ccc(NCCCN3CCOCC3)cc12	-41.9
O=C(NC1CCS(=O)(=O)C1)/C(=C/c1ccc(Cl)cc1)NC(=O)c1ccccc1 (stereo not drawn)	-55
COc1cccc(/C=N/NC(=O)C(C)n2nnc3ccccc32)c1 (stereo not drawn)	-1.1
COc1cc(CNn2c(C)n[nH]c2=S)cc(Cl)c1OCc1ccc(F)cc1	14.4
CCc1cccc(NC(=O)CCCN2C(=O)C(c3ccccc3)Oc3cccnc32)c1 (stereo not drawn)	-2.79
CCOC(=O)c1sc(NC(=O)CSc2nnnn2-c2ccccc2)c(C(=O)OCC)c1C	4.34
Cc1ccc(-c2csc(N(CCCN(C)C)C(=O)c3ccco3)n2)cc1.Cl	-74.8
Cl.Nc1nc(N2CCN(c3ccccn3)CC2)nc2ccccc12	-68.4
Cc1ccc(S(=O)(=O)NCC(=O)N/N=C/c2ccc(Cl)cc2)cc1	-3.55
CC(C)C1Nc2ccc(S(N)(=O)=O)cc2C2C=CCC21 (stereo not drawn)	5.89
NS(=O)(=O)c1ccc(CCNC(=O)C2CCN(S(=O)(=O)c3cnc[nH]3)CC2)cc1	-2.97
CCOc1ccc(S(=O)(=O)N2CCC(C(=O)NCCN3CCOCC3)CC2)cc1C	1.77
O=C(C1CCCN(c2ncnc3c2nc2n3CCCCC2)C1)N1CCN(c2ccccc2)CC1 (stereo not drawn)	-74
COc1cccc(NC(=O)N2CCC(N3CCCCC3)CC2)c1	-7.99
O=C1c2ccccc2C(=O)N1CCSc1nc2ccccc2c(=O)n1CCCN1CCOCC1	-15.1
CSc1ccc(CN2CCN(C(=O)CC(C)C)CC2)cc1	9.42
CC(=O)Nc1ccc(-c2csc(NNC(=O)c3ccccc3)n2)cc1	24.7
O=C(c1cccc(S(=O)(=O)N2CCOCC2)c1)N1CCN(c2ccccc2)CC1	-15.7
CCc1ccc(N2CCN(C(=O)c3ccc4c(c3)OCO4)CC2)cc1	-50.3
CCOC(=O)c1cn(CC)c2cc(F)c(F)cc2c1=O	3.48
CCCCOC(=O)c1nc(Cl)c(Cl)c(N)c1Cl	-0.0656
Cn1c(=O)[nH]c(=O)c2c1nc(SCC(=O)O)n2Cc1ccccc1	-5.45
Cc1cccc2c(=O)c(C(=O)NCCc3ccccc3)c[nH]c12	21.9
